Results reported in the supplement of paper PMC6555819.

Tests used:
Experiment in all cases: PBM binding z-score (relative to random genomic background probes); higher = stronger binding; sequences stand for … in GC…GCGATTGACAGCGTAGAATGAAGG
[1] = system: FXR:RXRa (NR concentration 270 nM, RXRa partner concentration 90 nM)
Summary of the method: (§1)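 Ligand-free nuclear receptor dimers were applied to custom Agilent 4×180K protein-binding microarrays whose double-stranded probes carried direct-repeat seeds, single-nucleotide variants, half-site ablations and random human genomic background sequences in 34-nt variable regions. Incubation lasted 1 h. Binding z-scores were computed against the random background probes from regression-normalized fluorescence.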

[2] = system: LXRa:RXRa (NR concentration 270 nM, RXRa partner concentration 90 nM)
Summary of the method: as §1

[3] = system: LXRa homodimer (NR concentration 270 nM)
Summary of the method: as §1

[4] = system: LXRb:RXRa (NR concentration 270 nM, RXRa partner concentration 90 nM)
Summary of the method: as §1

[5] = system: LXRb homodimer (NR concentration 270 nM)
Summary of the method: as §1

[6] = system: PPARa:RXRa (NR concentration 270 nM, RXRa partner concentration 90 nM)
Summary of the method: as §1

[7] = system: PPARg:RXRa (NR concentration 180 nM, RXRa partner concentration 90 nM)
Summary of the method: as §1

[8] = system: PPARg:RXRa 270nM:90nM, anti-RXR (NR concentration 270 nM, RXRa partner concentration 90 nM)
Summary of the method: as §1

[9] = system: PPARg:RXRa 30nM:10nM, anti-RXR (NR concentration 30 nM, RXRa partner concentration 10 nM)
Summary of the method: as §1

[10] = system: PPARg:RXRa 90nM:30nM, anti-RXR (NR concentration 90 nM, RXRa partner concentration 30 nM)
Summary of the method: as §1

[11] = system: PPARg:RXRa DBDmut IVT, anti-RXR (DBD mutation: RXRa K156A/R161A, NR concentration 270 nM, RXRa partner concentration 90 nM)
Summary of the method: as §1

[12] = system: PPARg:RXRa IVT, anti-PPARg (NR concentration 270 nM, RXRa partner concentration 90 nM)
Summary of the method: as §1

[13] = system: PPARg DBDmut:RXRa IVT, anti-PPARg (DBD mutation: PPARg1 K132A/R137A, NR concentration 270 nM, RXRa partner concentration 90 nM)
Summary of the method: as §1

[14] = system: PPARg DBDmut IVT, anti-PPARg (DBD mutation: PPARg1 K132A/R137A, NR concentration 270 nM)
Summary of the method: as §1

[15] = system: PPARg homodimer (NR concentration 180 nM)
Summary of the method: as §1

[16] = system: PXR:RXRa (NR concentration 270 nM, RXRa partner concentration 90 nM)
Summary of the method: as §1

[17] = system: PXR homodimer (NR concentration 270 nM)
Summary of the method: as §1

[18] = system: RARa:RXR (NR concentration 270 nM, RXRa partner concentration 90 nM)
Summary of the method: as §1

[19] = system: RARa homodimer (NR concentration 270 nM)
Summary of the method: as §1

[20] = system: RARb:RXRa (NR concentration 270 nM, RXRa partner concentration 90 nM)
Summary of the method: as §1

Sequence | PBM binding z-score [1] | PBM binding z-score [2] | PBM binding z-score [3] | PBM binding z-score [4] | PBM binding z-score [5] | PBM binding z-score [6] | PBM binding z-score [7] | PBM binding z-score [8] | PBM binding z-score [9] | PBM binding z-score [10] | PBM binding z-score [11] | PBM binding z-score [12] | PBM binding z-score [13] | PBM binding z-score [14] | PBM binding z-score [15] | PBM binding z-score [16] | PBM binding z-score [17] | PBM binding z-score [18] | PBM binding z-score [19] | PBM binding z-score [20]
TCTAGCAGGCTAGAGGGTCACTCAAGAGGTACGG | 1.01 | 0.938 | -0.529 | 0.868 | -1.08 | 2.4 | 1.05 | 2 | 1.9 | 1.98 | 0.497 | 0.41 | -0.174 | -0.574 | 0.731 | 1.48 | -0.354 | 2.02 | -0.017 | 1.93
CAGAGTAGGTTATGGGGCATTCAGGCAACGGTGA | 0.558 | 0.666 | 0.0454 | 0.833 | -0.04 | 2.78 | 4.39 | 5.4 | 3.13 | 5.42 | 3.95 | 4.66 | 1.11 | 0.548 | 1.69 | 0.233 | 0.246 | 0.549 | 0.726 | 1.23
CCGACTGAGGCAGAAAGGTTACCATACCATCCGG | 0.495 | 0.563 | 0.0475 | 0.877 | -0.972 | 1.82 | 1.05 | 1.42 | 0.27 | 0.899 | -0.0384 | -0.0549 | -1.78 | -0.731 | 0.893 | 0.855 | -0.109 | 1.69 | 0.393 | 1.62
TCTTGTAGATTAAGCAGGTTAAGAAAGCCTGAGT | 0.514 | 0.349 | -0.181 | 0.403 | -0.31 | 0.868 | -0.488 | 1.37 | 2.84 | 2.08 | 1.64 | 0.902 | 0.0777 | 0.04 | -0.0749 | 0.401 | 0.0794 | 0.419 | 0.0226 | 0.106
TCTGCTAGGTCAACGGTGGTCAGCTAATCTGCTA | 3.59 | 2.75 | -0.0402 | 1.6 | -0.0139 | 3.54 | 3.35 | 3.81 | 2.45 | 3.42 | 4.54 | 4.36 | -0.104 | -0.365 | 1.38 | 1.99 | -0.742 | 2.38 | -0.57 | 4.05
CCTAGTTGGTCATGGTCACACACGCTATAGGTAC | -0.0474 | 0.0849 | 0.431 | 0.71 | 0.175 | 0.348 | 1.04 | 0.761 | 0.167 | 0.467 | 1.53 | 1.72 | 0.378 | 0.935 | 0.845 | 0.223 | 0.732 | 0.207 | 1.39 | 1.46
